Ten molecules from publication PMC5540273 (PLoS ONE, 2017) can be followed below.

Common to all, as to conditions: concentration: 1 μM, replicates: in singlicate; n = 1
The subject of assay [1] is CDK8.
Assay [2] deals with CDK9.
For assay [3], the system named is CDKL1.
Assay [4] has as its system CDKL2.
For assay [5], the system named is CDKL3.
Assay [6] deals with CDKL5.
Assay [7] concerns CHEK1.
Assay [8] relates to CHEK2.
For assay [9], the system named is CIT.
In assay [10] the test system is CLK1.
In assay [11] the test system is CLK2.
In assay [12] the test system is CLK3.
In assay [13] the test system is CLK4.
Assay [14] deals with CSF1R-autoinhibited.
Assay [15] has as its system CSF1R.
For assay [16], the system named is CSK.
The subject of assay [17] is CSNK1A1L.
In assay [18] the test system is CSNK1A1.
The subject of assay [19] is CSNK1D.
Assay [20] concerns CSNK1E.
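Further: KINOMEscan kinase panel screen.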

Regarding `CN(c1ccc2c(c1)nc(NCc1ccccc1)n2C)c1ccnc(Nc2ccc(CS(C)(=O)=O)cc2)n1.Cl` [GW811603], the “%Inh” value stood at 79% in [1]; 15% in assay [2]; 20% in assay [3]; 0% in [4]; 16% in [5]; 9% in assay [6]. The “%Inh” value worked out at 0% in assay [7]; 0% in assay [8]; 55% in assay [9]; 31% in [10]; 0% in [11]; 43% in assay [12]. In addition, the “%Inh” value was determined as 0% in assay [13]; 80% in [14]; 100% in assay [15]; 14% in assay [16]; 0% in assay [17]; 36% in [18]. Also, the “%Inh” value in assay [19] turned out to be 0%; in assay [20], 18%.

For the molecule `Cl.N#CCc1ccc(Nc2nccc(Nc3ccc(Oc4ccccc4)cc3)n2)cc1` [GW639905], the “%Inh” value in assay [1] worked out at 0%; in [2], 0%; in assay [3] it was 3%; in [4], 55%; in [5], 0%; in assay [6], 0%. Moreover, the “%Inh” value amounted to 38% in [7]; 0% in assay [8]; 41% in [9]; 23% in assay [10]; 9% in assay [11]; 0% in assay [12]. The “%Inh” value in assay [13] came to 3%; in [14], 7%; in [15], 35%; in assay [16], 31%; in assay [17] it was 0%; in [18] it was 0%. Moreover, the “%Inh” value in [19] is listed as 0%; in assay [20] it was 8%.

For the molecule `Cc1ccc(-c2ccc3occ(-c4ccc(S(C)=O)cc4)c3c2)nn1` (centres unmarked), the “%Inh” value in assay [1] turned out to be 0%; in [2] it was 0%; in assay [3], 35%; in [4] it was 0%; in assay [5], 13%; in [6], 0%. The “%Inh” value in assay [7] came out at 0%; in assay [8], 11%; in assay [9], 0%; in [10] it was 0%; in [11], 0%; in assay [12] it was 0%. The “%Inh” value in [13] is reported as 70%; in assay [14], 13%; in assay [15] it was 0%; in assay [16] it was 1%; in assay [17], 0%; in [18] it was 0%. The “%Inh” value in assay [19] and in [20] was 0% each time.

Consider `Nc1cccc(-c2ccc3c(N)n[nH]c3c2)c1` [GSK2193613], for which the “%Inh” value in assay [1] was 42%; in [2], 3%; in [3], 19%; in assay [4], 23%; in assay [5], 0%; in [6] it was 0%. For the same molecule, the “%Inh” value in [7] worked out at 0%; in assay [8], 6%; in [9], 30%; in [10], 43%; in assay [11], 10%; in [12] it was 0%. The “%Inh” value is 64% in [13]; 17% in [14]; 2% in assay [15]; 0% in assay [16]; 13% in [17]; 0% in assay [18]. Besides, the “%Inh” value in [19] stood at 8%; in assay [20], 5%.

On to `NCCC(NC(=O)c1cc(Br)c(-c2ccnc3[nH]ccc23)s1)c1ccccc1.O=C(O)C(F)(F)F.O=C(O)C(F)(F)F` (centres unmarked) [GSK1307810], for which the “%Inh” value is 100% in assay [1]; 35% in [2]; 2% in assay [3]; 0% in assay [4]; 0% in assay [5]; 0% in assay [6]. Further, the “%Inh” value in assay [7] was 0%; in [8], 41%; in [9], 98.5%; in assay [10] it was 41%; in assay [11], 37%; in assay [12] it was 54%. Further, the “%Inh” value in [13] came out at 46%; in assay [14], 43%; in [15], 18%; in assay [16], 0%; in assay [17], 71%; in assay [18], 93.9%. Moreover, the “%Inh” value in assay [19] and in assay [20] was 94.1% in each case.

For the molecule `COc1cccc2c(-c3ccncc3)c(-c3ccc(F)cc3)nn12` [GW468513], the “%Inh” value in [1] worked out at 42%; in assay [2], 0%; in assay [3] it was 2%; in [4] it was 38%; in [5], 0%; in [6], 0%. Moreover, the “%Inh” value in assay [7] came out at 0%; in assay [8] it was 0%; in [9] it was 98%; in assay [10], 6%; in assay [11], 0%; in [12], 6%. The “%Inh” value in assay [13] turned out to be 17%; in assay [14], 24%; in [15], 0%; in assay [16], 0%; in [17], 50%; in assay [18] it was 93.6%. The “%Inh” value is reported as 90.7% in assay [19] and 99.8% in assay [20].

Take `CN(c1ccc(NC(=O)N2CCN(CCCN3CCOCC3)CC2)cc1)c1ccnc(Nc2ccc(CS(C)(=O)=O)cc2)n1.Cl` [GW830899]: the “%Inh” value in assay [1] is 44%; in assay [2], 0%; in [3] it was 100%; in [4], 9%; in assay [5], 0%; in assay [6] it was 0%. The “%Inh” value in [7] was 0%; in assay [8], 0%; in assay [9], 16%; in assay [10], 7%; in assay [11], 0%; in assay [12], 0%. The “%Inh” value is 0% in assay [13]; 0% in assay [14]; 66% in assay [15]; 24% in assay [16]; 79% in assay [17]; 25% in assay [18]. Besides, the “%Inh” value in assay [19] turned out to be 5%; in [20] it was 0%.

Turning to `COc1cccc(-c2nc(-c3ccccc3)[nH]c2-c2ccncc2)c1` [SB-610250], the “%Inh” value was determined as 30% in assay [1]; 0% in assay [2]; 20% in [3]; 23% in assay [4]; 0% in assay [5]; 8% in [6]. Further, the “%Inh” value in assay [7] was 0%; in assay [8], 0%; in assay [9] it was 47%; in assay [10], 29%; in assay [11] it was 0%; in assay [12], 27%. Further, the “%Inh” value is recorded as 8% in assay [13]; 0% in assay [14]; 2% in assay [15]; 0% in [16]; 19% in assay [17]; 47% in [18]. Moreover, the results for the “%Inh” value in [19] and in assay [20] were 66% and 68%, respectively.

For the molecule `O=C(Nc1c(F)cccc1F)c1cc(C(=O)c2ccccc2F)c[nH]1` [GSK1326180], the “%Inh” value in assay [1] turned out to be 14%; in assay [2] it was 0%; in assay [3] it was 0%; in assay [4], 7%; in assay [5], 0%; in assay [6], 0%. Further, the “%Inh” value in [7] is given as 0%; in assay [8] it was 11%; in assay [9], 5%; in assay [10], 22%; in assay [11] it was 0%; in assay [12] it was 2%. Besides, the “%Inh” value in assay [13] was determined as 0%; in assay [14] it was 32%; in assay [15], 1%; in [16], 0%; in assay [17], 5%; in [18] it was 16%. Also, the “%Inh” value is given as 0% in assay [19] and 20% in [20].

With `O=C(O)C(F)(F)F.O=c1[nH]ccc2nc(N[C@@H]3CCNC3)nc(Nc3ccc4c(c3)S(=O)(=O)CC4)c12` [GSK2181306], the “%Inh” value in assay [1] was determined as 0%; in [2], 30%; in assay [3], 40%; in assay [4], 44%; in [5] it was 0%; in assay [6] it was 0%. For the same molecule, the “%Inh” value in assay [7] stood at 98.3%; in assay [8] it was 82%; in assay [9] it was 84%; in assay [10] it was 74%; in assay [11], 95%; in [12] it was 17%. Besides, the “%Inh” value in [13] was determined as 80%; in [14] it was 0%; in assay [15], 86%; in [16], 5%; in assay [17] it was 90%; in [18], 97.7%. Besides, the “%Inh” value in assay [19] worked out at 96.7%; in [20] it was 96.3%.
